Experimental data from the supplement of paper PMC6555819.

Assays:
Assay in all cases: PBM binding z-score (relative to random genomic background probes); higher = stronger binding; sequences stand for … in GC…GCGATTGACAGCGTAGAATGAAGG
[1] = system: FXR:RXRa (NR concentration 270 nM, RXRa partner concentration 90 nM)
In short: (§1)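 Regression normalization was applied to scanned fluorescence from custom Agilent 4×180K protein-binding microarrays. Before scanning, arrays were incubated 1 h with ligand-free nuclear receptor dimers, and binding was detected with antibodies against each partner (one per run). Binding z-scores use the random background probes as reference.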

[2] = system: LXRa:RXRa (NR concentration 270 nM, RXRa partner concentration 90 nM)
In short: as §1

[3] = system: LXRa homodimer (NR concentration 270 nM)
In short: as §1

[4] = system: LXRb:RXRa (NR concentration 270 nM, RXRa partner concentration 90 nM)
In short: as §1

[5] = system: LXRb homodimer (NR concentration 270 nM)
In short: as §1

[6] = system: PPARa:RXRa (NR concentration 270 nM, RXRa partner concentration 90 nM)
In short: as §1

[7] = system: PPARg:RXRa (NR concentration 180 nM, RXRa partner concentration 90 nM)
In short: as §1

[8] = system: PPARg:RXRa 270nM:90nM, anti-RXR (NR concentration 270 nM, RXRa partner concentration 90 nM)
In short: as §1

[9] = system: PPARg:RXRa 30nM:10nM, anti-RXR (NR concentration 30 nM, RXRa partner concentration 10 nM)
In short: as §1

[10] = system: PPARg:RXRa 90nM:30nM, anti-RXR (NR concentration 90 nM, RXRa partner concentration 30 nM)
In short: as §1

[11] = system: PPARg:RXRa DBDmut IVT, anti-RXR (DBD mutation: RXRa K156A/R161A, NR concentration 270 nM, RXRa partner concentration 90 nM)
In short: as §1

[12] = system: PPARg:RXRa IVT, anti-PPARg (NR concentration 270 nM, RXRa partner concentration 90 nM)
In short: as §1

[13] = system: PPARg DBDmut:RXRa IVT, anti-PPARg (DBD mutation: PPARg1 K132A/R137A, NR concentration 270 nM, RXRa partner concentration 90 nM)
In short: as §1

[14] = system: PPARg DBDmut IVT, anti-PPARg (DBD mutation: PPARg1 K132A/R137A, NR concentration 270 nM)
In short: as §1

[15] = system: PPARg homodimer (NR concentration 180 nM)
In short: as §1

[16] = system: PXR:RXRa (NR concentration 270 nM, RXRa partner concentration 90 nM)
In short: as §1

[17] = system: PXR homodimer (NR concentration 270 nM)
In short: as §1

[18] = system: RARa:RXR (NR concentration 270 nM, RXRa partner concentration 90 nM)
In short: as §1

[19] = system: RARa homodimer (NR concentration 270 nM)
In short: as §1

[20] = system: RARb:RXRa (NR concentration 270 nM, RXRa partner concentration 90 nM)
In short: as §1

Sequence	PBM binding z-score [1]	PBM binding z-score [2]	PBM binding z-score [3]	PBM binding z-score [4]	PBM binding z-score [5]	PBM binding z-score [6]	PBM binding z-score [7]	PBM binding z-score [8]	PBM binding z-score [9]	PBM binding z-score [10]	PBM binding z-score [11]	PBM binding z-score [12]	PBM binding z-score [13]	PBM binding z-score [14]	PBM binding z-score [15]	PBM binding z-score [16]	PBM binding z-score [17]	PBM binding z-score [18]	PBM binding z-score [19]	PBM binding z-score [20]
CCTACTGGGCCATCAGATCATTGATATCAACGTT	-0.345	-0.391	-0.0851	-0.263	-0.349	0.662	1.01	1.49	0.163	1.28	4.57	3.97	0.261	0.0377	-0.139	-0.487	-0.238	-0.391	0.289	0.228
CGAACTAGGTCATTGGCAGGACAGTGAATAGTAA	4.29	2.62	0.219	1.66	-0.306	4.73	7.68	6.26	3.37	5.72	8.14	8.31	3.04	0.566	1.51	1.61	-0.0888	2.11	0.516	3.71
GATACAAGGTCAAGGCCAGAGTACGCGTATTGAT	7.16	5.44	1.37	4.03	0.481	5.49	5.86	5.56	2.28	4.41	3.92	4.69	1.01	0.226	2.18	3.85	0.847	4.27	0.975	5.35
AATACAGGGTCACTACGCCAGAGTAGGTACGAAT	6.43	4.99	1.13	4.16	1.17	5.41	6.19	5.01	2.58	3.89	2.98	4.51	2.04	1.71	2.16	3.28	0.564	4.53	1.63	4.17
CCTCCTGGGCCAAAAAGGTCATTGATGCCGATAA	3.19	3.89	2.81	4.12	0.202	4.47	0.997	2.63	0.448	1.63	-0.0525	1.53	-0.96	-0.947	2.51	4.62	2.5	4.44	0.621	3.9
TGTTGTAGATCAAGCAGGTTAAGAAAGCCTGAGT	-0.212	-0.245	-0.47	-0.0172	-0.215	0.282	-0.51	-0.0645	-0.0716	-0.0785	-0.275	0.329	0.0224	-0.646	-0.211	0.13	0.0391	0.16	0.163	-0.116
GGATCGAGGGCAAGTTGATAGCAGAGTTTGATGG	0.982	0.317	-0.184	0.122	0.0808	1.42	0.962	0.758	0.0505	0.387	3.34	2.56	-0.16	-0.137	1.07	0.76	0.825	0.165	0.158	2.49
TGTCAAAGTTTAAAGGTAACGTAAGTATCCACAC	1.49	1.72	0.175	1.29	-0.187	2.79	4.23	4.3	1.98	3.41	-0.319	2.73	0.942	1.54	0.899	1.7	0.39	2.12	0.576	2.46
ATCTCTCGGTAACCAAGTTCAGTGAATGCCGAAC	0.00199	0.567	1.33	0.672	0.975	0.668	-0.0283	0.289	-0.287	0.0566	-0.264	0.594	0.5	0.409	0.702	1.85	1.8	0.427	0.774	0.997
CCTACTGGGCAATTCAGAGGTCATTGATCATATG	2.49	4.41	6.82	3.68	0.374	3.51	0.682	2.06	0.0551	0.942	1.37	1.97	0.00726	-0.498	2.09	4.71	2.44	4.45	0.887	2.82
GATACAGGGTCAGCTAGAGGCCAGTGTATGGAAA	4.14	2.46	-0.408	2.42	-0.768	4.11	3.25	3	1.16	1.86	0.823	2.25	0.256	-0.378	3.5	3.29	0.17	4.54	-0.191	4.15
AGTCAAAGTTCATGACGAGGTAACGTAAAGCACG	6.67	6.13	2.96	3.45	0.691	5.01	6.45	6.59	3.58	5.63	0.137	3.44	1.06	1.37	3.26	4.93	1.98	4.61	0.824	4.84
TAGCCTAGGTCATTCAGGGGCCAGTCTAGAAAGC	4.72	3.65	0.514	2.84	0.819	3.29	1.75	2.25	-0.0756	1.15	1.37	2.68	0.235	0.0209	2	2.58	-0.494	3.47	-0.518	3.75
CGAACTCGGTCAAGGACAGTGAATCTCCGCACGC	0.923	0.427	-0.214	-0.232	-0.75	0.927	0.826	0.618	-0.54	-0.129	3.2	2.25	-0.0732	-0.272	-0.336	0.0143	-0.196	0.378	-0.323	2.62
ATATGTAGGTTATCGGGTCATTAAGTTTGCGCAT	3	2.85	1.77	2.95	1.02	5	7.09	6.08	3.81	5.71	7.51	7.55	2.77	2.29	2.72	4.08	9.55	3.8	1.51	2.62
CCTACTAGGCCATCAGGTCATTGATATCAACGTT	2.15	1.63	1.62	2.16	0.844	3.19	3.75	4	2.04	3.5	6.04	5.32	0.857	0.291	1.87	2.04	1.66	2.59	1.47	2.45
CCTAGCAGGCCAATCTGGGTCATTCAAGGCTTGA	1.16	1.52	-0.318	0.813	-1.03	2.54	1.18	1.73	-0.272	0.958	3.81	4.05	-1.11	-0.944	0.0423	1.63	-0.53	1.04	-0.337	1.17
AGAACGAGGGCAACGAGTTGATAGCACGGGTGGC	0.357	0.068	-0.499	-0.258	-0.674	1.59	1.67	1.29	0.0508	0.609	3.47	3.2	0.361	-0.0508	-0.253	1.49	3.88	0.217	-0.868	2.23
